# Reference: the supplement of paper PMC4954754
# ± gives the uncertainty stated by the source.
# Test system: HEK293T-Rex XBP1-RLuc
# Assay: XBP1-RLuc splicing reporter activation, triplicate, relative to 500 nM thapsigargin (% of thapsigargin); higher = stronger IRE1/XBP1s reporter activation
# Conditions: 6.8 µM; 18 h; screen: confirmation
# Method: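 HEK293T-Rex cells stably expressing the ERSE-firefly luciferase (BiP promoter, ATF6-preferring) or XBP1-splicing Renilla luciferase (IRE1/XBP1s) reporter, 1536-well plates, compound at 6.8 µM for 18 hr at 37 °C; luminescence read […] and expressed as % activation = 100*(compound - median DMSO)/(median 500 nM thapsigargin - median DMSO). Primary screen was single-pass; confirmation screen in triplicate (mean ± SD).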
row,Compound,XBP1-RLuc splicing reporter activation
1,O=C(CCCN1CCC2(CC1)C(=O)N(Cc1cccc(F)c1)CN2c1ccccc1)c1ccc(F)cc1,185 ± 9.3
2,CNc1ccc2oc(C[C@H]3O[C@@]4(CC[C@H]3C)O[C@H]([C@H](C)C(=O)c3ccc[nH]3)[C@H](C)C[C@H]4C)nc2c1C(=O)O,50 ± 2.1
3,O=C(CCCN1CCC2(CC1)C(=O)NCN2c1ccccc1)c1ccc(F)cc1,202 ± 6.1
4,CC(=O)NC1C(OC2OC(CC(O)C3OC(n4ccc(=O)[nH]c4=O)C(O)C3O)C(O)C(O)C2NC(=O)/C=C\CCCCCCCCCC(C)C)OC(CO)C(O)C1O (stereo not given),61.23 ± 0.33
5,C/C=C(/C)C(=O)O[C@H]1C(C)=C2[C@H]([C@@H]1OC(=O)CCCCCCC)[C@@](C)(OC(C)=O)C[C@H](OC(=O)CCC)[C@@]1(O)[C@H]2OC(=O)[C@@]1(C)O,104
